# According to PubChem BioAssay:
# Activity calls are given as the source filed them. Unless noted, the rule behind the calls is not given here.
# How the values were obtained:
# [1] = test system: Wnt5a (protein binding on small-molecule microarray); assay: Wnt5a binders on small-molecule microarray, primary screen, biophysical, 635/667 nm fluorescence (AID 1142); details: 635 nm fluorescence, higher = more signal;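 note: fluorescence read at 667 nm with signal to noise per printed feature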
# [2] = cell viability in Huh7 cells, primary screen, cytotoxicity control for HCV replication inhibitor project, CellTiter-Glo luminescence, basal, 48 h (AID 1143); details: Huh7 HCV replicon, higher = more signal, called active from +8 up or from −8 down;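 note: Huh7 hepatoma cells carrying a hepatitis C replication reporter with no stimulus; test concentration not given here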
# [3] = P. aeruginosa biofilm formation inhibitors, primary screen, PAO1 strain, BacTiter-Glo luminescence, LB-PBS (AID 1144); details: 12 h, higher = more signal
# [4] = CREB reporter modulators without forskolin, primary screen, cell-based, PC12, CRE-LacZ reporter, unstimulated (AID 1145); details: no forskolin, luminescence, 4.5 h, higher = more signal, called active from +8 up or from −8 down
# [5] = CREB reporter modulators under forskolin, primary screen, cell-based, PC12, CRE-LacZ reporter, forskolin-stimulated (AID 1146); details: luminescence, 4.5 h, higher = more signal, called active from +8 up or from −8 down;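 note: PC12 cells with 6xCRE LacZ reporter stimulated by forskolin 10 µM; beta-galactosidase reporter signal reflecting CREB driven transcription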
# [6] = molecular target: Streptavidin (Streptomyces avidinii) (UniProt P22629); assay: streptavidin binders on small-molecule microarray, primary screen, artefact control for SMM compound annotation, biophysical, 635/667 nm fluorescence (AID 1147); details: streptavidin binding, higher = more signal;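 note: signal reflects streptavidin binding to arrayed compounds as a control protein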
# [7] = small-molecule binders of probe aInhba, primary screen, biochemical, small-molecule microarray, 635/667 nm fluorescence (AID 1148); details: higher = more signal;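 note: score merges 667nm spot fluorescence with signal-to-noise for antibody binding to printed compounds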
# Torsin-1A (Homo sapiens) [8] = molecular target: Torsin-1A (Homo sapiens) (UniProt O14656); assay: torsin A binders from cell lysate, primary screen, small-molecule microarray, wild-type, 635/667 nm (AID 1149); details: COS7 hTOR1A-WT lysate, 635 nm fluorescence, higher = more signal
# Torsin-1A (Homo sapiens) [9] = molecular target: Torsin-1A (Homo sapiens) (UniProt O14656); assay: small-molecule binders of mutant TOR1A in lysate, primary screen, cell lysate, small-molecule microarray, COS7 lysate, 635/667 nm fluorescence (AID 1150); details: COS7 hTOR1A mutant lysate, 635 nm fluorescence, higher = more signal;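 note: score pools 667 nm emission and signal to noise measuring lysate protein binding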
# [10] = test system: Sonic hedgehog protein (Shh); assay: small-molecule binders of Shh protein, primary screen, biochemical, small-molecule microarray, 635/667 nm fluorescence (AID 1151); details: small-molecule microarray binding, 635 nm fluorescence; higher = more signal;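 note: Shh protein binding to compounds spotted on small-molecule microarray slides; score combines spot fluorescence intensity with signal-to-noise across triplicate slides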
# [11] = E. coli DRC41 culture turbidity changes, primary screen, E. coli filamentation inducer project, strain DRC41, OD650, 48 h (AID 1152);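 note: E. coli MC1000 strain DRC41 lacking acrAB efflux pump and sulA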; details: E. coli DRC41 (acrAB sulA), higher = more signal, called active from +8 up or from −8 down
# [12] = small-molecule binders of probe aLefty1, primary screen, biochemical, small-molecule microarray, 635/667 nm fluorescence (AID 1153); details: higher = more signal;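 note: score merges spot fluorescence with signal-to-noise ratio from the scanned slide images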
# [13] = PSAC antagonists in infected red cells, primary screen, cell-based, P. falciparum Indochina, OD700, 1 h (AID 1154); details: P. falciparum Indochina infected RBC osmotic lysis, higher = more signal, called active from +8 up or from −8 down
# [14] = PSAC antagonists in infected red cells, primary screen, cell-based, P. falciparum Indochina, OD700, 2 h (AID 1155);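 note: lysis reports solute entry through the parasite surface anion channel PSAC; channel blockers reduce lysis of infected cells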; details: P. falciparum Indochina infected erythrocytes, osmotic lysis OD700; higher = more signal, called active from +8 up or from −8 down
# [15] = osmotic lysis modulators in infected erythrocytes, primary screen, PSAC antagonist project, cell-based, P. falciparum Indochina, OD700, 3 h (AID 1156); details: higher = more signal, called active from +8 up or from −8 down
# [16] = PSAC antagonists in infected red cells, primary screen, cell-based, P. falciparum Indochina, OD700, 18 h (AID 1157); details: P. falciparum Indochina infected erythrocytes, osmotic lysis OD700, 18 h; higher = more signal, called active from +8 up or from −8 down
# [17] = modulators of S6 phosphorylation in cells, primary screen, cell-based, A549, cytoblot, luminescence, serum-stimulated (AID 1158); details: A549 phospho-S6 cytoblot, 5 h, higher = more signal;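 note: serum-stimulated A549 lung adenocarcinoma cells; signal is phosphorylated S6 detected by cytoblot immunostaining with HRP secondary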
# [18] = molecular target: NADPH oxidase 2 (Homo sapiens) (UniProt P04839); assay: NOX2-dependent H2O2 signal modulators, primary screen, NOX inhibitor project, cell-based, HEK293-NOX2, PMA-stimulated, Amplex Red fluorescence (AID 1159); details: 45 min, higher = more signal, called active from +8 up or from −8 down; note: test concentration not given here
# [19] = molecular target: NADPH oxidase 4 (Homo sapiens) (UniProt Q9NPH5); assay: NOX4-dependent H2O2 signal modulators, primary screen, NOX inhibitor project, cell-based, HEK293-NOX4, tetracycline-induced, Amplex Red fluorescence (AID 1160); details: 45 min, higher = more signal, called active from +8 up or from −8 down
# [20] = molecular target: NADPH oxidase 5 (Homo sapiens) (UniProt Q96PH1); assay: NOX5-dependent H2O2 signal modulators, primary screen, NOX inhibitor project, cell-based, HEK293-NOX5, Amplex Red fluorescence (AID 1161); details: HEK293-NOX5, ionomycin, 45 min, higher = more signal
# NADPH oxidase 5 (Homo sapiens), sequence (Q96PH1 whole entry, looked up): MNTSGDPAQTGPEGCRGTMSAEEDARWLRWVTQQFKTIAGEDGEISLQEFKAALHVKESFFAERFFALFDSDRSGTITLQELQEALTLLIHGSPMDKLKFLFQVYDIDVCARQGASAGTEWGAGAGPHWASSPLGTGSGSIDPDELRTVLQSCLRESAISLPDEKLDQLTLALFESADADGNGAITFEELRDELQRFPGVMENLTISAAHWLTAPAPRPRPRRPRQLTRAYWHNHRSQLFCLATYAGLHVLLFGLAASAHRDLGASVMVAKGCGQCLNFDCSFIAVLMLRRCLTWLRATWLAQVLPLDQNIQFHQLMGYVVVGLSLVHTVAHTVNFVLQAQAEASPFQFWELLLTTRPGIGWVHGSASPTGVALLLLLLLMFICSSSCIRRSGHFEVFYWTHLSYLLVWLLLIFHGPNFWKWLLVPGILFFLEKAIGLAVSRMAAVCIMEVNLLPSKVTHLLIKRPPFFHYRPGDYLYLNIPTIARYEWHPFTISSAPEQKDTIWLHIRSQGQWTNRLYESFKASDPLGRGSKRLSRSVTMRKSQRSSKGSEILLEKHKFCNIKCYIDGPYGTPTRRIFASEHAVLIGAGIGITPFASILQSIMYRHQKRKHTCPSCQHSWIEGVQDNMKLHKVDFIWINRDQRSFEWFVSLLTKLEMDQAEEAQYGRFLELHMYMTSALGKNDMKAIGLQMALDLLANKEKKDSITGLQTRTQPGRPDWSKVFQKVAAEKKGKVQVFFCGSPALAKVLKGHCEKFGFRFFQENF
# Streptavidin (Streptomyces avidinii), sequence (P22629 whole entry, looked up): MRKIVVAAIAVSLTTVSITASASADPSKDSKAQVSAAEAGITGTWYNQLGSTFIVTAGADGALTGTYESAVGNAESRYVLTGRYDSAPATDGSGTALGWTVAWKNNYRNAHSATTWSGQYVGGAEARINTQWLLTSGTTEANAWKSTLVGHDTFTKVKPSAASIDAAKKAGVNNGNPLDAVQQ
# NADPH oxidase 4 (Homo sapiens), sequence (Q9NPH5 whole entry, looked up): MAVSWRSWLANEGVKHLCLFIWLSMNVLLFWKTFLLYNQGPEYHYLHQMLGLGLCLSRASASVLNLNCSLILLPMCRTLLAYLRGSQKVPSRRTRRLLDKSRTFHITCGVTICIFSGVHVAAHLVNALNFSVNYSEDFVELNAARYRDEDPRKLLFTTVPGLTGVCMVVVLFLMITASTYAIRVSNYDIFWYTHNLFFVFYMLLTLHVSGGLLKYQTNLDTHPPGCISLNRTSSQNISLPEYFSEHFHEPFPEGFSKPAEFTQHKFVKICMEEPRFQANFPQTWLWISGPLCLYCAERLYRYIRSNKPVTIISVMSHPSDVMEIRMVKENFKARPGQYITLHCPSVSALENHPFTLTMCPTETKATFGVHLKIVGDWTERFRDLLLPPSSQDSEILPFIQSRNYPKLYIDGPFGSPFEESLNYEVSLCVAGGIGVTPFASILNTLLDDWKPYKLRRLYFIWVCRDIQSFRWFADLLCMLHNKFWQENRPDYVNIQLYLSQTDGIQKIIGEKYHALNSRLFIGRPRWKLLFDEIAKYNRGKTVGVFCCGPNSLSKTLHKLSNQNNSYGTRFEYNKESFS
# NADPH oxidase 2 (Homo sapiens), sequence (P04839 whole entry, looked up): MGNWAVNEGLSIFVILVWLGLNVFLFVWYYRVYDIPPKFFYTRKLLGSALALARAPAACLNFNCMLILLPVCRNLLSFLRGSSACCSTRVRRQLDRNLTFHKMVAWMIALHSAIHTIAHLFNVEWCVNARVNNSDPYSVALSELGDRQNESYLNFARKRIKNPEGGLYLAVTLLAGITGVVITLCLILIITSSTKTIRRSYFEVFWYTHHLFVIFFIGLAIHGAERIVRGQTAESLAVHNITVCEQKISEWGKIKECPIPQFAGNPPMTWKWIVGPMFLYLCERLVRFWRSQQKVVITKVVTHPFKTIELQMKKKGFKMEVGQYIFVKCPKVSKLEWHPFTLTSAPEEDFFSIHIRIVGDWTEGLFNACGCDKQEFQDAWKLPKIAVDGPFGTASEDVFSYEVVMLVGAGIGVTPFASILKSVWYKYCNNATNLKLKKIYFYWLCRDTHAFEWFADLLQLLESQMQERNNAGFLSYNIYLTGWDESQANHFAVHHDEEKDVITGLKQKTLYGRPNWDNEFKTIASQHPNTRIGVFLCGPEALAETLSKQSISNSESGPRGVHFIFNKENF
# Torsin-1A (Homo sapiens), sequence (O14656 whole entry, looked up): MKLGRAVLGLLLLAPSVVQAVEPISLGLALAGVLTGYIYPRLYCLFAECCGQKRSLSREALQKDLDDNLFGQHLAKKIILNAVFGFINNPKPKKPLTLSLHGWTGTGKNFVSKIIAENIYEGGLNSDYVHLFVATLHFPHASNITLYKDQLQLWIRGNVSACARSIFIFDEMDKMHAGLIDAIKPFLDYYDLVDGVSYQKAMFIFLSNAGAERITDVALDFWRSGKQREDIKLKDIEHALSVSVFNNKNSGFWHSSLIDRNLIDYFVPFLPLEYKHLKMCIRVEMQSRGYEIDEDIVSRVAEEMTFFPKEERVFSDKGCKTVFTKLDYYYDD
Compound,composite z-score [1],z-score [2],z-score [3],z-score [4],z-score [5],composite z-score [6],composite z-score [7],composite z-score (Torsin-1A (Homo sapiens) [8]),composite z-score (Torsin-1A (Homo sapiens) [9]),composite z-score [10],z-score [11],composite z-score [12],z-score [13],z-score [14],z-score [15],z-score [16],z-score [17],z-score [18],z-score [19],z-score [20]
O=C(NCc1ccc(F)cc1)[C@H]1C[C@H]2C(=O)N3CCC[C@H]3C(=O)N2[C@H]1c1ccc(O)cc1,-0.216,-2.87 (inactive),0.893 (inactive),1.24 (inactive),-0.677 (inactive),-1.32,-0.443,0.264,0.202,0.546,1.84 (inactive),-0.491,1.25 (inactive),-0.989 (inactive),-3.27 (inactive),-1.66 (inactive),0.505,-1.35 (inactive),-0.184 (inactive),0.601
COc1ccc(C(=O)Nc2cccc(CN3C(=O)[C@@]4(O[C@@H](CC(=O)N5CCC[C@H]5CO)[C@H]([Si](C)(C)c5ccc(OC)cc5)[C@H]4C)c4ccccc43)c2)cc1,0.107,-4.18 (inactive),-0.601 (inactive),1.69 (inactive),-1.55 (inactive),0.621,-0.0454,0.313,1.15,1.26,-0.184 (inactive),-0.06,4.51 (inactive),1.32 (inactive),0.691 (inactive),0.696 (inactive),1.31,1.24 (inactive),0.982 (inactive),4.72
[N-]=[N+]=Nc1ccccc1C[C@]1(C(=O)N2CCOCC2)N=C(c2ccc(OCCCO)cc2)O[C@H]1c1ccccc1N=[N+]=[N-],0.936,-4.16 (inactive),-0.781 (inactive),0.0686 (inactive),-2.38 (inactive),1.79,0.0757,1.32,0.946,1.76,1.76 (inactive),0.15,30.7 (active),25.3 (active),1.18 (inactive),6.73 (inactive),2.28,-2.86 (inactive),0.383 (inactive),-2.57
O=C1C2C=CC(C(O)c3c(F)cccc3Cl)N(Nc3ccc([N+](=O)[O-])cc3)C2C(=O)N1c1ccccc1 (stereo not given),0.469,-1.39 (inactive),-1.44 (inactive),-0.0787 (inactive),0.329 (inactive),1.26,0.142,0.414,1.03,1.01,-0.262 (inactive),0.218,30 (active),21 (active),2.34 (inactive),1.76 (inactive),-0.24,-1.5 (inactive),-2.29 (inactive),-1.9
CC(C)(C)N1CC=CC23O[C@@H]4/C=C\CCCOC(=O)C4[C@H]2C(=O)N(CCCCCO)[C@@H]3C1=O (stereo not given in full),-0.552,-0.0495 (inactive),1.27 (inactive),0.191 (inactive),-0.311 (inactive),-0.573,-0.258,-0.185,-1.33,-0.58,-0.81 (inactive),-0.191,0.373 (inactive),0.135 (inactive),-1.09 (inactive),0.0116 (inactive),-0.786,1.16 (inactive),0.0398 (inactive),1.21
CC1=C([C@H](O)CCc2ccccc2)[C@H](CO)n2c(=O)n(-c3ccccc3)c(=O)n2C1,-0.0682,-1.13 (inactive),-1.21 (inactive),0.399 (inactive),0.0978 (inactive),-0.141,-0.202,0.217,-0.485,0.359,2.91 (inactive),-0.06,1.44 (inactive),-0.657 (inactive),-0.237 (inactive),-1.48 (inactive),1.77,-0.53 (inactive),-0.429 (inactive),0.218
CC1CC/C=C\[C@H]2OC34C=CCN(c5ccc6ccccc6c5)C(=O)[C@H]3N(C(C)CO)C(=O)[C@@H]4C2C(=O)O1 (stereo not given in full),-0.786,-0.0174 (inactive),0.282 (inactive),-0.0899 (inactive),-0.0752 (inactive),-0.926,-0.0933,-0.538,-1.15,-0.254,-0.114 (inactive),-0.0933,0.856 (inactive),0.222 (inactive),0.927 (inactive),0.233 (inactive),-0.347,0.995 (inactive),-0.181 (inactive),1.58
O=C1[C@H]2C=C(I)[C@H](C[C@@H]2OCCCCCCO)[C@@]12CO2,-0.302,0.567 (inactive),-0.04 (inactive),1.21 (inactive),1.77 (inactive),-0.324,0.255,0.349,0.541,1.07,-1.02 (inactive),0.0834,5.11 (inactive),0.713 (inactive),0.487 (inactive),0.035 (inactive),-0.251,-0.212 (inactive),0.645 (inactive),-1.22
